SMN2 splice up = SMN2 splice variant enhancement; AID 1458; actives 2.8% (n = 210,000); HEK293 SMN2-luciferase splicing reporter, luminescence, 30-36 h; Potency, µM (titrated, usually from 46.1 µM), for the others: at the highest dose activity change, positive = activation, actives largely listed as activators; also: % of control where 0% means no effect; nearly all actives have a fitted effect of over 55% in size
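HEK293 cells carry an SMN2 […]–luciferase reporter in which exon 7 inclusion puts luciferase in frame. Cells were plated 10-12 h before compound addition, then incubated 30-36 h at 37C. ONE-Glo luminescence was read; sodium butyrate at 4.5 mM final served as control.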
Rab9 prom act = Rab9 promoter activation; AID 485297; Huh7 Rab9 promoter-luciferase reporter, luminescence, 24 h; Potency, µM (highest dose often 9.22 µM), for the others: top-dose activation, negative = inhibition, usual class: activators; actives 2.8% (n = 320,000); also: % of control where 0% means no effect; nearly all actives have a fitted effect of over 60% in size
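Luciferase signal after 10 min detection reagent at ambient indicates Rab9 promoter upregulation; stably transfected Huh7 cells were treated 24 h with compound in DMSO at 37 °C, 5% CO2.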
ELG1 genotoxic = induces genotoxicity in HEK293T cells with luciferase-tagged ELG1. HEK293T ELG1-luciferase reporter, luminescence, 16 h. Potency, µM (titrated, usually from 46 µM), for inactives: top-dose activity change, positive = activation, actives largely listed as activators. actives 1.3% (n = 330,000). AID 504466; also: % of control where 0% means no effect; nearly all actives have a fitted effect of over 60% in size
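Genotoxicity was scored as increased ELG1-luciferase reporter signal, measured by ONE-Glo luminescence (30 min, room temperature). Compound or vehicle exposure of the HEK293T reporter cells lasted 16 hr at 37°C.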
NPC1 promoter act = NPC1 promoter activation; Huh7 NPC1 promoter luciferase reporter, 24 h; Potency, µM (titrated, usually from 9.22 µM), for the others: at the highest dose activation, most hits filed as activators; actives 2.4% (n = 320,000); AID 485313; also: % of control where 0% means no effect; nearly all actives have a fitted effect of over 60% in size
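Luminescence from an NPC1 promoter-driven luciferase reporter in stably transfected Huh7 cells was measured after 24 h compound treatment at 37 °C, followed by 10 min ambient incubation with luciferase detection reagent.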
FLuc counter = firefly luciferase modulation, counter-screen for miR-21 project; P08659; purified FLuc, Km substrates, luminescence inhibition; Potency, µM (titrated, usually from 57.5 µM), for the others: at the top dose activity change, negative = inhibition, most hits filed as inhibitors; actives 6.9% (n = 360,000);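 also: plate controls were vehicle for no effect and reference inhibitor for full effect; nearly all actives have a fitted effect of over 55% in size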
Target sequence (P08659 whole entry, looked up): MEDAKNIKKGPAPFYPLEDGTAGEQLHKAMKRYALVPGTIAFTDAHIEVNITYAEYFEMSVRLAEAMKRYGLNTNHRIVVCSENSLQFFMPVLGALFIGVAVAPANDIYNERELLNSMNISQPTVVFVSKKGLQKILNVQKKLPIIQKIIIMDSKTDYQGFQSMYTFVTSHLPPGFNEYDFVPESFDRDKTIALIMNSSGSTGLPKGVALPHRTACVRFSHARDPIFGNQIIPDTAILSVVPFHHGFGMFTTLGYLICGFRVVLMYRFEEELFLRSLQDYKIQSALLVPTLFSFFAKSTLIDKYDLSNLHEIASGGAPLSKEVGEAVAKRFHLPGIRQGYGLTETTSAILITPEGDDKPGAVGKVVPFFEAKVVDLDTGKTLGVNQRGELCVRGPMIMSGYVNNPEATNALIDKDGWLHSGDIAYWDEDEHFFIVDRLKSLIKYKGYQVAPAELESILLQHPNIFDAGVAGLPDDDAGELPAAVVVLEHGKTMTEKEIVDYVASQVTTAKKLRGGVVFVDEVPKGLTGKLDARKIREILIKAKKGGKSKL
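Biochemical qHTS of compounds, final roughly 60 µM downward over six points, against 10 nM purified firefly luciferase using Km concentrations of substrates (10 uM D-luciferin, 10 uM ATP) in Tris acetate pH 7.5 buffer; luminescence output.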
Luc counter = blocks Kinase-Glo luciferase, a counter-screen artifact. actives 0.28% (n = 200,000). Q27757. Kinase-Glo luciferase, ATP luminescence, 8 min. Potency, µM (top dose mostly 38.3 µM), inactives show at the highest dose activity change, negative = inhibition, actives largely listed as inhibitors; also: % is scaled to controls: 0 for no effect and ±100 for the full control effect; nearly all actives have a fitted effect of over 60% in size
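Recombinant Kinase-Glo luciferase, 10 uM ATP (linear range), luciferin; imidazole pH 7.2 / KCl / MgCl2 / Tween / BSA buffer; 8 min RT; luminescence.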
Active calls of the source: *; ? = inconclusive; . = not tested or not shown; [ ] = dose if it differs, or a comment. Only some compounds are listed: those with a hit (about 7.5% of all), similar ones and a draw of the others. Calls follow the shape of the dose curve; as a rule, active = well fitted curve in the direction sought with a large enough effect; inconclusive = small, poorly fitted or top-dose-only effect, or another doubt; inactive = no such curve, though single readings can be large; an effect the other way counts as inactive or inconclusive. Potency is read from the fitted curve at half-maximal effect.

SMILES | SMN2 splice up | Rab9 prom act | ELG1 genotoxic | NPC1 promoter act | FLuc counter | Luc counter
COc1cccc(-c2c[nH]c(=O)[nH]c2=O)c1 | . | 14.1% | 1.2% | -4.1% | 2.0% | 2.8%
CCCCC/C=C\C/C=C\C/C=C\C/C=C\CCCC(=O)O[C@@H](CO)COCCCCCCCCCCCCCCCC | -0.2% | . | . | . | . | -0.3%
S=C(c1ccc(-c2cc(Cl)ccc2Cl)o1)N1CCCCC1 | -36.0% | -3.7% | -2.9% | 3.1% | 16.9µM* | 1.3%
COc1cccc(C(=O)/C=C/Nc2ccc(NC(C)=O)cc2)c1 | 12.6µM* | 3.98µM* | ? | ? | 9.53µM* | -12.0%
CC1=NN(c2ccccc2)C(=O)/C1=C/C=C/C=C/N(C)C | -50.2% | -3.3% | -1.4% | 0.0% | ? | ?
CCc1nc2oc3ccccc3c(=O)c2c(=O)n1-c1ccc(C)cc1 | . | 23.3% | ? | 16.2% | 16.9µM* | .
COc1ccc(/C=C\C(=O)NC2CC(=O)N(c3ccc(F)cc3)C2)cc1OC (stereo not drawn) | . | . | . | . | 3.5% | .
O=C(N/N=C/c1cccnc1)c1cc(-c2ccccc2)nc2ccccc12 | . | -2.4% | -2.6% | 0.3% | 10.7µM* | .
CC12CCC(C(=O)Nc3nccs3)(OC1=O)C2(C)C (stereo not drawn) | 6.3% | 2.0% | 1.0% | 0.7% | 1.6% | 4.7%
O=c1c(-c2cc(F)cc(F)c2)nc2cnc(N3CCOCC3)nc2n1C1CC1 | -17.4% | . | . | . | . | -2.8%
O=C(NC(=S)Nc1ccccc1Br)c1ccco1 | . | ? | ? | ? | 10.7µM* | .
CC1(C)Cc2c(sc(NC(=O)C(=O)N3CCOCC3)c2C(N)=O)CO1 | . | 4.2% | 0.1% | -17.6% | -0.1% | .
Oc1ccc(Nc2ncnc3c2oc2ccccc23)cc1 | . | ? | ? | ? | 15.1µM* | .
CCCOc1ccc(/C=C/C(=O)N2CCOCC2)cc1 | . | ? | ? | 2.51µM* | 15.1µM* | .
COc1ccc(/C=N\NC(=O)c2cccc([N+](=O)[O-])c2)cc1Cn1cc([N+](=O)[O-])cn1 | . | -3.7% | -9.8% | -2.1% | 0.4% | -1.7%
O=C(O)COc1ccc(Br)cc1/C=N\Nc1ccccn1 | . | 6.1% | 0.1% | 0.5% | ? | .
Cc1cc(NC(=O)Cc2ccsc2)ccc1Br | . | 23.0% | 2.1% | 21.8% | 16.9µM* | .
COc1cc(-c2nc3cnccn3c2Nc2ccccc2)ccc1O | 14.1µM* | -7.2% | 5.9% | -6.5% | -9.0% | 3.5%
N#C/C(=C\c1ccccc1)c1ccccn1 | 21.3% | ? | ? | ? | 19µM* | -9.7%
Cc1ccc(CNC(=O)CN(c2ccc(C(C)C)cc2)S(=O)(=O)c2c(C)n[nH]c2C)cc1 | -4.3% | . | . | . | ? | .
O=C(Nc1cccc(S(=O)(=O)NC2=NCCC2)c1)c1ccc(OC(F)F)cc1 | . | -0.4% | -0.2% | -3.0% | 10.7µM* | .
COc1cccc(-c2nc(CCl)cs2)c1OC | -10.7% | 3.5% | 11.3% | -0.3% | 16.9µM* | 6.0%
O=C(O)c1ccc(C(=O)Nc2ccc(F)cc2)cc1 | . | -1.2% | -0.5% | -2.4% | -16.5% | .
Cc1ccc(C(=O)c2cnc3cc4c(cc3c2S(=O)(=O)c2ccccc2)OCCO4)cc1 | -85.1% | 12.7% | 11.2% | 13.5% | 1.69µM* | 3.6%
O=C(Nc1ccc(Cc2ccncc2)cc1)c1ccco1 | 19.5% | ? | 16.5% | ? | 19µM* | -2.5%
SMILES | SMN2 splice up | Rab9 prom act | ELG1 genotoxic | NPC1 promoter act | FLuc counter | Luc counter
CN(c1ccc(Br)cc1)S(=O)(=O)c1ccc2[nH]cc(C(=O)NCCN3CCOCC3)c(=O)c2c1 | . | -0.8% | -9.9% | -1.6% | 1.3% | .
O=C(/C=C/c1cccs1)N1CCCCC1 | 17.8µM* | 11.2% | ? | 25.2% | ? | -14.6%
CC(C)OC(=O)c1ccc(Cn2nnc3sc4c(c3c2=O)CCCC4)cc1 | -4.2% | . | . | . | -8.1% | .
COc1ccc(OC)c(C(=O)CSc2nnc(Cc3cccs3)n2CCc2ccccc2)c1 | -58.5% | 0.6% | -5.6% | -6.7% | -1.0% | 0.7%
CCC(=O)Nc1ccc(C(=O)N/N=C/c2c(C)[nH]c3ccccc23)cc1 | 6.0% | 0.0% | 10.6% | -0.5% | 21.3µM* | 0.0%
Cc1ccc(OCCNC(=O)c2ccccc2F)cc1 | . | 25.3% | 13.8% | 18.0% | ? | .

Screens: PubChem BioAssay, National Center for Advancing Translational Sciences (NCATS)
